# Reference: the supplement of paper PMC7156485
# Unmarked numbers belong to inactive results.
# Tested on: TDF
# Test: H1.0 immunofluorescence intensity relative to DMSO (% of DMSO); higher = stronger H1.0 induction, active = 120 or more
# Conditions: concentration: 10 µM; 24 h
# How it was run: (§1)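 H1.0 nuclear intensity or cell number is stated as percent of the plate control, based on the median of replicates, and HCC1569 values were smoothed for positional effects. These came from HCC1569 and TDF cells treated with compounds at 10 µM for 24 h at 37 °C in triplicate, then fixed in 3.7% formaldehyde and stained with a rabbit anti-H1.0 antibody, an AlexaFluor 647 secondary and DAPI.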
# 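Further: TDF is a line of transformed human dermal fibroblasts of mesenchymal origin.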
row,Compound,H1.0 immunofluorescence intensity
1,CCCCOC(=O)NC(=O)C1c2ccccc2Oc2ccccc21 [butyl 9H-xanthen-9-ylcarbonylcarbamate],90.1
2,"CCCCc1c(-c2ccc(OC)cc2)[nH]c2nccnc12 [Aloisine, RP106]",93.2
3,O=C(c1cc(O)c(O)c([N+](=O)[O-])c1)c1ccccc1F,95.7
4,COc1cc(C(=O)OCCCN2CCCN(CCCOC(=O)c3cc(OC)c(OC)c(OC)c3)CC2)cc(OC)c1OC [Dilazep],103
5,"O=C1CSc2ccccc2N1Cc1cccc(C(F)(F)F)c1 [4-[3-(trifluoromethyl)benzyl]-2H-1,4-benzothiazin-3(4H)-one]",96.3
6,Cc1cc(C2CCCCC2)n(O)c(=O)c1.NCCO [Ciclopirox ethanolamine],93.2
7,CC1C(=O)CCC2C1(C)CCC1C2(C)CCC2(C)C3CC(C)(C)CCC3(C)CCC12C (centres undefined) [Friedelin],96.1
8,Cc1ccc(NC(=O)CCCCCC(=O)Nc2ccccc2N)cc1 [N~1~-(2-aminophenyl)-N~7~-(4-methylphenyl)heptanediamide],113
9,CCCCCCCC/C=C\CCCCCCCC(N)=O [(9Z)-9-octadecenamide],102
10,"CC(=O)Oc1ccccc1C(=O)Nc1ncc([N+](=O)[O-])s1 [2-{[(5-nitro-1,3-thiazol-2-yl)amino]carbonyl}phenyl acetate]",98.5

# Tested on: HCC1569
# Test: H1.0 immunofluorescence intensity relative to DMSO (% of DMSO); higher = stronger H1.0 induction, active = 140 or more
# Conditions: concentration: 10 µM; 24 h
# How it was run: as §1
row,Compound,H1.0 immunofluorescence intensity
1,O=C(C=Cc1ccc(O)cc1)c1ccc(O)cc1O [Isoliquiritigenin],100
2,N[C@H](CO)C(=O)O [D-Serine],102
3,COC(=O)c1c(C)[nH]c(C)c1C(=O)c1ccccc1Cc1ccccc1,129
4,CC1=C(C(=O)O)N2C(=O)C(NC(=O)C(N)c3ccccc3)C2SC1 (centres undefined) [Cephalexin hydrate],96.5
5,CCCCCCCCC=CCCCCCCCCC(=O)O [10(Z)-Nonadecenoic acid],106
6,Cn1c(-c2ccc3c(c2)OCO3)cc(=O)c2ccccc21 [Graveoline],96.9
7,Cn1c(=O)c2c(nc(C=Cc3cccc(Cl)c3)n2C)n(C)c1=O [8-(3-Chlorostyryl)caffeine],99.1
8,CCC(C)n1ncn(-c2ccc(N3CCN(c4ccc(OCC5COC(Cn6cncn6)(c6ccc(Cl)cc6Cl)O5)cc4)CC3)cc2)c1=O (centres undefined) [Itraconazole],149 (active)
9,Nc1ccc(S(=O)(=O)Nc2ccnn2-c2ccccc2)cc1 [Sulfaphenazole],106
10,O=C([O-])Cc1ccccc1Nc1c(Cl)cccc1Cl.[Na+] [Diclofenac sodium],89.9
11,CC1COC2=C1C(=O)C(=O)c1c2ccc2c1CCCC2(C)C (centres undefined) [Cryptotanshinone],100
12,CCCCCCCCCCCCCCCC(=O)NCC(COP(=O)([O-])OCC[N+](C)(C)C)OCC (racemic) [rac-2-Ethoxy-3-hexadecanamido-1-propylphosphocholine],104
13,Cl.Cl.O=S(=O)(c1cccc2cnccc12)N1CCCNCC1,94.3
14,CCCCc1ncc(C=C(Cc2cccs2)C(=O)O)n1Cc1ccc(C(=O)O)cc1.CS(=O)(=O)O [Eprosartan mesylate],97.4
15,"CN(Cc1cnc2nc(N)nc(N)c2n1)c1ccc(C(=O)NC(CCC(=O)O)C(=O)O)cc1 (single isomer, unassigned; (-)) [(-)Amethopterin]",110
16,COc1cc(C=CC(=O)CC(=O)C=Cc2ccc(O)c(OC)c2)ccc1O [Curcumin],139
17,CN1CCc2cccc3c2C1Cc1ccc(O)c(O)c1-3.Cl (centres undefined) [Apomorphine hydrochloride hemihydrate],99.6
18,Nc1nc(Nc2ccccc2)nc2c1ncn2C1OC(CO)C(O)C1O (centres undefined) [2-Phenylaminoadenosine],102
19,O=C(O)C1=CC(=C(c2ccc(O)c(C(=O)O)c2)c2ccc(O)c(C(=O)O)c2)C=CC1=O [Aurintricarboxylic acid],85.8
